# Inconclusive results are not listed. Values without a mark were called inactive. Active and inactive are the calls of the source. The call rests on the fitted dose curve; in most records, active means well fitted curve in the direction sought with a large enough effect; inconclusive means small, poorly fitted or top-dose-only effect, or another doubt; inactive means no such curve, though single readings can be large; an effect the other way counts as inactive or inconclusive.
# Legend:
# HeLa = test: Primary qHTS to identify gynecologic anti-cancer compounds using libraries of approved drugs and bioactive compounds (AID 1345084); settings: Gynecologic cancer cell panel viability, ATPlite luminescence, 48 h; series mostly up to 57.5 µM; further: nearly all actives have a fitted effect of over 55% in size
# How it was run: (§1)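 Cells, 1,000 per well, were allowed to settle for 16 h at 37 C before compound addition. Five concentrations were tested for 48 h, and viability was read by ATPlite luminescence after 15 min at room temperature.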
# JEG-3 = test: as above; settings: Gynecologic cancer cell panel viability, ATPlite luminescence, 48 h; series mostly up to 57.5 µM
# How it was run: as §1
# OV90 = test: as above; settings: Gynecologic cancer cell panel viability, ATPlite luminescence, 48 h; series mostly up to 57.5 µM
# How it was run: as §1
# SKOV3 = test: as above; settings: Gynecologic cancer cell panel viability, ATPlite luminescence, 48 h; series mostly up to 57.5 µM
# How it was run: as §1
# Tov-21-G = test: as above; settings: Gynecologic cancer cell panel viability, ATPlite luminescence, 48 h; series mostly up to 57.5 µM
# How it was run: as §1
# Tov112D = test: as above; settings: Gynecologic cancer cell panel viability, ATPlite luminescence, 48 h; series mostly up to 57.5 µM
# How it was run: as §1
# Es-2 = test: as above; settings: Gynecologic cancer cell panel viability, ATPlite luminescence, 48 h; series mostly up to 57.5 µM
# How it was run: as §1
# Hek293T = test: as above; settings: Gynecologic cancer cell panel viability, ATPlite luminescence, 48 h, control line for the selectivity index; series mostly up to 57.5 µM
# How it was run: as §1
# PA-1 = test: as above; settings: Gynecologic cancer cell panel viability, ATPlite luminescence, 48 h; series mostly up to 57.5 µM
# How it was run: as §1
# [1] = qHTS assay to identify inhibitors of the type 1 interferon - major histocompatibility complex class I in skeletal muscle: Counter screen cell viability and HiBit confirmation (AID 1347412); settings: iHSKM muscle cells + IFN-b, HiBiT or CellTiter-Glo, 24 h; for activity change, negative = inhibition: at 45.9 µM (top of the series); on all read-outs here: nearly all actives have a fitted effect of over 60% in size
# How it was run: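 Luminescence read-out: Nano-Glo HiBiT lytic signal from C-terminally HiBiT-tagged HLA-B in CRISPR-edited human myoblasts, plus CellTiter Glo ATP as viability counter screen. IFN-beta 4.0 ng/ml; 24 hrs treatment at 37 C, 5% CO2.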
# [2] = Drug repurposing screens with cells derived from glioblastoma tumor samples (AID 1345199); settings: GBM patient neurospheres viability, ATP luminescence, 48 h; further: nearly all actives have a fitted effect of over 40% in size
# How it was run: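 Four patient lines of CD133+ GBM neurospheres were screened at several concentrations; hits were retested in those lines plus three slower-growing GBM lines, using 48-hour treatment and ATP-based viability.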
# [3] = at 45.9 µM (top of the series), tumour line B
# [4] = at 45.9 µM (top of the series), tumour line D
# [5] = at 46.1 µM (top of the series), tumour line C
# [6] = at 20 µM (top of the series), tumour line C
# On the % scale 0 is the no-effect control and ±100 the full control effect; potency means the concentration at half of the fitted maximal effect.
smiles,measurement,setting,value
Cc1cc(-c2ncc(CC(=O)Nc3ccc(-c4cnccn4)cn3)cc2C)ccn1,Potency,HeLa,inactive
same,Potency,JEG-3,inactive
same,Potency,OV90,inactive
same,Potency,SKOV3,39.8 µM (active)
same,Potency,Tov-21-G,inactive
same,Potency,Tov112D,inactive
CCC(=O)N1CCN(c2ccc(-n3c(=O)ccc4cnc5ccc(-c6cnc7ccccc7c6)cc5c43)cc2C(F)(F)F)CC1,Potency,Es-2,141 nM (active)
same,Potency,Hek293T,0.1 µM (active)
same,"activity change, negative = cytotoxicity",JEG-3,-16.3% [at 11.6 µM]
same,Potency,PA-1,126 nM (active)
same,Potency,Tov-21-G,0.0794 µM (active)
CN(C)c1ccc(-c2nc3ncc(Cl)c(N4CCN(CC(=O)Nc5nccs5)CC4)c3[nH]2)cc1,Potency,Es-2,inactive
same,Potency,Hek293T,inactive
same,Potency,JEG-3,inactive
same,Potency,OV90,inactive
Cc1cnc(Nc2cccc(CN3CCOCC3)c2)nc1Nc1cccc(S(=O)(=O)NC(C)(C)C)c1,Potency,Es-2,inactive
same,Potency,Hek293T,inactive
same,Potency,JEG-3,inactive
same,Potency,OV90,inactive
same,Potency,SKOV3,0.794 µM (active)
same,Potency,[1]; HiBiT,7.01 µM (active)
C=CC(=O)Nc1cccc(Sc2nc(Nc3ccc(N4CCN(C)CC4)cc3)ncc2Cl)c1,Potency,Es-2,inactive
same,Potency,JEG-3,inactive
same,Potency,OV90,inactive
same,Potency,Tov-21-G,12.6 µM (active)
Cc1ccccc1C(=O)c1ccc(Nc2ccc(Br)cc2N)cc1Cl,Potency,Es-2,inactive
same,Potency,HeLa,inactive
same,Potency,Hek293T,inactive
same,Potency,OV90,inactive
same,Potency,SKOV3,inactive
same,Potency,Tov-21-G,inactive
same,Potency,Tov112D,inactive
N#Cc1ccc(Oc2ccc3c(c2)COB3O)cc1,Potency,Es-2,inactive
same,Potency,Hek293T,inactive
same,Potency,JEG-3,inactive
same,Potency,OV90,inactive
same,Potency,PA-1,inactive
same,Potency,SKOV3,inactive
same,Potency,Tov-21-G,inactive
same,Potency,Tov112D,inactive
COc1ccc(Cn2ccc3ccc(C(=O)NO)cc32)cc1,Potency,Es-2,inactive
same,Potency,HeLa,inactive
same,Potency,Hek293T,inactive
same,Potency,OV90,inactive
same,Potency,Tov112D,inactive
CC1(C)CC(=O)c2c(C(F)(F)F)nn(-c3ccc(C(N)=O)c(NC4CCC(O)CC4)c3)c2C1 (configuration not stated),Potency,HeLa,inactive
same,Potency,OV90,0.316 µM (active)
same,Potency,PA-1,447 nM (active)
same,Potency,SKOV3,0.398 µM (active)
same,Potency,Tov-21-G,0.355 µM (active)
same,Potency,[1]; HiBiT,0.0701 µM (active)
CCn1c(-c2nonc2N)nc2cncc(CNC3CCNCC3)c21,Potency,Es-2,inactive
same,Potency,HeLa,inactive
same,Potency,JEG-3,inactive
same,Potency,PA-1,inactive
same,Potency,Tov112D,inactive
CC[C@H](CC#N)OC(=O)N[C@@H](C)c1cccc(NC(=O)Nc2ccc(-c3cnco3)c(OC)c2)c1,Potency,Es-2,1780 nM (active)
same,Potency,Hek293T,1.78 µM (active)
same,Potency,JEG-3,inactive
same,Potency,PA-1,355 nM (active)
same,Potency,SKOV3,6.31 µM (active)
same,Potency,Tov-21-G,1.26 µM (active)
same,"activity change, negative = inhibition",[1]; Viability,-7.06%
CNc1nc(Nc2ccc(C(=O)N3CCOCC3)cc2OC)ncc1Cl,Potency,Es-2,inactive
same,Potency,HeLa,inactive
same,Potency,Hek293T,inactive
same,Potency,PA-1,inactive
same,Potency,SKOV3,inactive
same,Potency,Tov-21-G,inactive
same,Potency,Tov112D,inactive
CC(=O)Nc1cccc(-n2c(=O)n(C3CC3)c(=O)c3c(Nc4ccc(I)cc4F)n(C)c(=O)c(C)c32)c1,Potency,HeLa,inactive
same,Potency,Hek293T,inactive
same,Potency,JEG-3,inactive
same,Potency,PA-1,inactive
same,Potency,SKOV3,inactive
same,Potency,Tov-21-G,inactive
same,Potency,Tov112D,inactive
COc1cc2c(cc1OC)CC(=O)N(CCCN(C)C[C@H]1Cc3cc(OC)c(OC)cc31)CC2,"activity, negative = cell killing",[2]; [3],-14.4%
same,"activity, negative = cell killing",[2]; [4],-19.2%
same,"activity, negative = cell killing",[2]; [5],-34%
same,Potency,[2]; tumour line A,11.2 µM (active)
Nc1ncnc2c1c(-c1cccc(OCc3ccccc3)c1)cn2C1CC(CN2CCC2)C1 (configuration not stated),Potency,Hek293T,14.1 µM (active)
same,Potency,OV90,22.4 µM (active)
same,Potency,PA-1,14100 nM (active)
same,Potency,Tov-21-G,35.5 µM (active)
same,Potency,[1]; HiBiT,22.2 µM (active)
N#Cc1c(N(CC(=O)O)CC(=O)O)sc(C(=O)O)c1CC(=O)O,"activity, negative = cell killing",[2]; [3],-0.252%
same,"activity, negative = cell killing",[2]; [4],0.729%
same,"activity, negative = cell killing","[2]; at 46 µM (top of the series), tumour line A",-24.3%
same,"activity, negative = cell killing",[2]; [5],4.23%
CC(C)(CO)[C@@H](O)C(=O)NCCC(=O)O,"activity, negative = cell killing",[2]; [3],1.18%
same,"activity, negative = cell killing",[2]; [4],-3.38%
same,"activity, negative = cell killing",[2]; [5],-2.72%
CC(C)Oc1cc(Nc2nc(N[C@@H](C)c3ccc(F)cn3)ncc2Cl)[nH]n1,Potency,[1]; HiBiT,9.91 µM (active)
CN1CCN2c3ncccc3Cc3ccccc3C2C1 (configuration not stated),"activity, negative = cell killing",[2]; [3],-0.787%
same,"activity, negative = cell killing",[2]; [4],-14.6%
same,"activity, negative = cell killing",[2]; [5],14.4%
Clc1ccc(COC(Cn2ccnc2)c2ccc(Cl)cc2Cl)c(Cl)c1 (configuration not stated),"activity, negative = cell killing",[2]; [6],-15.2%
same,Potency,[2]; tumour line A,5.62 µM (active)
same,Potency,[2]; tumour line D,14.1 µM (active)
CCNC(=O)c1noc(-c2cc(C(C)C)c(O)cc2O)c1-c1ccc(CN2CCOCC2)cc1,Potency,JEG-3,inactive
same,Potency,OV90,3.98 µM (active)
same,Potency,PA-1,251 nM (active)
Fc1ccc(C(c2ccc(F)cc2)N2CCN(CC=Cc3ccccc3)CC2)cc1,"activity, negative = cell killing",[2]; [5],-6.32%
same,Potency,[2]; tumour line A,2.82 µM (active)
same,Potency,[2]; tumour line D,11.2 µM (active)
CN1CCc2c(n(Cc3ccc(C(=O)NO)cc3)c3ccccc23)C1,Potency,Hek293T,inactive
same,Potency,JEG-3,inactive
same,Potency,OV90,inactive
same,Potency,Tov112D,inactive
C[C@@H]1CCO[C@H]2Cn3cc(C(=O)NCc4ccc(F)cc4F)c(=O)c(O)c3C(=O)N12,Potency,JEG-3,inactive
same,Potency,Tov-21-G,25.1 µM (active)
CC[C@H]1OC(=O)[C@H](C)[C@@H](O[C@H]2C[C@@](C)(OC)[C@@H](O)[C@H](C)O2)[C@H](C)[C@@H](O[C@@H]2O[C@H](C)C[C@H](N(C)C)[C@H]2O)[C@](C)(O)C[C@H](C)C(=NOCOCCOC)[C@H](C)[C@@H](O)[C@]1(C)O,"activity, negative = cell killing",[2]; [3],-8.15%
same,"activity, negative = cell killing",[2]; [4],4.24%
same,"activity, negative = cell killing",[2]; [5],-6.06%
COc1cc2nccc(Oc3ccc(NC(=O)Nc4ccc(F)cc4F)c(F)c3)c2cc1OC,Potency,[1]; HiBiT,8.83 µM (active)
same,Potency,[1]; Viability,7.87 µM (active)
CNC(=O)c1cc(COc2nnc(Nc3ccc(Cl)cc3)c3ccoc23)ccn1,"activity change, negative = inhibition",[1]; Viability,-24.9%
Clc1ccc(C2(c3ccc(-c4cn[nH]c4)cc3)CCNCC2)cc1,Potency,JEG-3,inactive
same,Potency,SKOV3,31.6 µM (active)
same,Potency,Tov-21-G,12.6 µM (active)
same,Potency,Tov112D,inactive
N#CC(c1ccc(Cl)cc1)c1c(Cl)cc(-n2ncc(=O)[nH]c2=O)cc1Cl (configuration not stated),"activity, negative = cell killing",[2]; [3],-18.3%
same,Potency,[2]; tumour line C,16.4 µM (active)
COc1cc2nccc(Oc3ccc(NC(=O)Nc4cc(C)on4)c(Cl)c3)c2cc1OC,Potency,Hek293T,inactive
same,Potency,JEG-3,inactive
CN(C)CCN(C)C(=O)c1ccc(NC(=O)Nc2ccc(-c3nc(N4CCOCC4)c4ccn(CC(F)(F)F)c4n3)cc2)cc1,Potency,[1]; Viability,1.11 µM (active)
CN1CC(=O)N2C(Cc3c([nH]c4ccccc34)[C@H]2c2ccc3c(c2)OCO3)C1=O (some centres not stated),"activity, negative = cell killing",[2]; [3],-5.44%
same,"activity, negative = cell killing",[2]; [4],-11.4%
same,"activity, negative = cell killing",[2]; [5],-21.6%
same,Potency,[2]; tumour line A,11.2 µM (active)
OC(c1cc(C(F)(F)F)nc2c(C(F)(F)F)cccc12)C1CCCCN1 (configuration not stated),"activity change, negative = inhibition",[1]; HiBiT,-11.4%
same,"activity change, negative = inhibition",[1]; Viability,-12.8%
NCC1CCC(C(=O)O)CC1 (configuration not stated),"activity, negative = cell killing",[2]; [6],25.1%
same,"activity, negative = cell killing","[2]; at 21.2 µM (top of the series), tumour line B",-5.15%
same,"activity, negative = cell killing","[2]; at 21.2 µM (top of the series), tumour line D",-6.32%
same,"activity, negative = cell killing","[2]; at 21.3 µM (top of the series), tumour line A",-17.9%
